The record followed here is PubChem BioAssay (NCATS).

Several values for one entry are separate records, joined by “and”; a condition that tells them apart may be missing. Equal values may be shown once. Inconclusive results are not listed. Activity calls are given as the source filed them. Unless noted, calls come from the whole dose curve; as a rule, active = well fitted curve in the direction sought with a large enough effect; inconclusive = small, poorly fitted or top-dose-only effect, or another doubt; inactive = no such curve, though single readings can be large; an effect the other way counts as inactive or inconclusive.

Experiment [1] can be described thus: Cell Viability - Hek293 (AID 427;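 active = compounds whose dose-response curve shows a full or clear partial loss of cell viability, called from curve shape rather than a numeric limit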;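 note: potency is the fitted concentration of half-maximal effect; cells exposed to compound for 40 hours at 37 °C before reading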). The settings on record: qHTS. The gist of the method: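 qHTS, human embryonic kidney (adenovirus-transformed) cells; 40 hr cpd, 37 °C; CellTiter-Glo ATP luminescence. Norm: DMSO = 0, 100 uM tamoxifen = 100% inhibition. Hill-fit AC50.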
Experiment [2] in a line: Cell Viability - N2a (AID 540).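 Note: cells exposed to compound for 40 h at 37 °C; plate controls were DMSO alone for no effect and tamoxifen control for full effect; nearly all actives have a fitted effect of over 45% in size.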 The settings on record: N2a mouse neuroblastoma cell viability; activity change, negative = cytotoxicity: at 92.2 µM (top of the series). The gist of the method:
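Luminescent ATP signal (CellTiter-Glo, 20 min at room temperature) served as the viability read-out after N2a cells were treated with compounds for 40 hours at 37 °C. Concentration-response data were fitted to the Hill equation for AC50.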

The nature of experiment [3]: Cell Viability - H-4-II-E (AID 543). Note: % is set by controls: 0 for no effect and ±100 for the full control effect; nearly all actives have a fitted effect of over 35% in size. Particulars: H-4-II-E rat hepatoma viability; series mostly up to 92.2 µM. In short, it runs like this: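 Luminescent ATP signal (CellTiter-Glo) served as the viability read-out, with cytotoxicity seen as a concentration-dependent ATP drop. Cells were treated for 40 hours in complete medium. AC50 values derive from Hill-equation modelling.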

Experiment [4] can be described thus: Cellular Toxicity (caspase-3) SHSY5Y (AID 657). The settings on record: SH-SY5Y caspase-3 activation, DMSO zero, 10 µM staurosporine = 100%; series mostly up to 91.7 µM. The gist of the method: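 SH-SY5Y human neuroblastoma cells, 1500/well, exposed to compound for 16 hours at 37 °C in complete medium. Caspase-3/7 activity read by Caspase-Glo luminescence after 1 hr at room temperature, normalized to DMSO and 10 uM staurosporine; AC50 from Hill fit.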

Experiment [5] can be described thus: Cellular Toxicity (caspase-3) Mesangial (AID 660).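 Note: cells exposed to compound for 16 h before the caspase read.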 The settings on record: mesangial cells, normalized: DMSO 0%, 100 µM tamoxifen 100%; series mostly up to 91.7 µM. The gist of the method:
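Mesangial cells, 1000/well, 5 h settle at 37 °C; compound 16 h, 37 °C; Caspase-Glo 3/7 reagent 20 min RT; luminescence. Norm.: DMSO = 0%, tamoxifen 100 uM = 100%. AC50, Hill fit.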

A short description of experiment [6]: Cellular Toxicity (caspase-3) SK-N-SH (AID 661).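 Note: 0% = DMSO basal and 100% = 10 µM staurosporine.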 The settings on record: SK-N-SH caspase-3 activation, qHTS; series mostly up to 91.7 µM. In short, it runs like this:
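Human neuroblastoma SK-N-SH, 1500 cells/well, 5 hr pre-incubation, then compound 16 hr, 37 °C. Caspase-Glo 3/7 reagent, 1 hr RT, luminescence. Norm. to DMSO/10 uM staurosporine; Hill-fit AC50.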
(In general: Quantitative high-throughput screening tests each substance at several concentrations.)

The nature of experiment [7]: Cell Viability - LYMP1-003 - Assay at 24 hr (AID 963).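 Note: plate controls were DMSO only for no effect and tetraoctylammonium bromide positive control for full effect.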 The settings on record: LYMP1-003 lymphoblastoid cell viability; series mostly up to 92.2 µM. The gist of the method:
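Cells seeded at 2500/well, 5 hr at 37 C; compounds added; 24 hr at 37 C; CellTiter-Glo added, 30 min room temperature; luminescence read. Decrease in ATP taken as cytotoxicity, AC50 from Hill modelling.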

Experiment [8] in a line: Cell Viability - LYMP2-003 (AID 965).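 Note: cells exposed to compounds for 24 h before reading; 0% = DMSO only and full effect = 92 µM tetraoctylammonium bromide; nearly all actives have a fitted effect of over 50% in size.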 Particulars: LYMP2-003 lymphoblastoid cell viability; series mostly up to 92.2 µM. In short, it runs like this: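 Human lymphoblastoid LYMP2-003 cells, 2500/well, exposed to compounds for 24 h at 37 C in complete medium. Viability read as intracellular ATP by CellTiter-Glo luminescence; AC50 from Hill-equation fits of qHTS concentration-response data.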

The nature of experiment [9]: Cell Viability - LYMP2-005 (AID 967).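 Note: plate controls were DMSO only for no effect and 92 µM tetraoctylammonium bromide control for full effect.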 Particulars: LYMP2-005 lymphoblastoid cell viability; series mostly up to 92.2 µM. The gist of the method:
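Human lymphoblastoid LYMP2-005 cells, 2,500 per well in complete medium, rested 5 h at 37C then compound-treated 24 h at 37C. Intracellular ATP read by CellTiter-Glo luminescence after 30 min at room temperature; AC50 from Hill-equation fits of concentration-response data.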

The nature of experiment [10]: Cell Viability - LYMP2-009 (AID 968).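 Note: 0% = DMSO alone and the full-kill end = tetraoctylammonium bromide at 92 µM; nearly all actives have a fitted effect of over 55% in size.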 The settings on record: LYMP2-009 lymphoblastoid cell viability; series mostly up to 92.2 µM.
Experiment [11] in a line: Cell Viability - LYMP2-013 (AID 970).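 Note: 0% = DMSO only and full inhibition = tetraoctylammonium bromide control; nearly all actives have a fitted effect of over 55% in size.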 The settings on record: LYMP2-013 lymphoblastoid cells viability; series mostly up to 92.2 µM. The gist of the method: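 qHTS; 2500 lymphoblastoid cells/well; 5 hr 37 C settle; cpd 24 hr 37 C; CellTiter-Glo, 30 min RT; luminescence. AC50 = Hill fit.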
The nature of experiment [12]: Cell Viability - LYMP2-017 (AID 972). Note: % is set by controls: 0 for no effect and ±100 for the full control effect; nearly all actives have a fitted effect of over 55% in size. Particulars: LYMP2-017 lymphoblastoid cell viability; series mostly up to 92.2 µM. The gist of the method: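 2500 cells/well, 5 h 37 C; cpd 24 h 37 C in complete medium; CellTiter-Glo, 30 min RT; luminescence (ATP). AC50 via Hill fit, qHTS.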
Experiment [13] can be described thus: Cell Viability - LYMP2-023 (AID 975).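 Note: cellular ATP measured by luciferase luminescence as viability proxy; plate controls were DMSO only for no effect and 92 µM tetraoctylammonium bromide control for full effect; nearly all actives have a fitted effect of over 55% in size.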 Particulars: LYMP2-023 lymphoblastoid cell viability; series mostly up to 92.2 µM. The gist of the method: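 2500 cells/well, 5 hr 37 C; cpd 24 hr 37 C; CellTiter-Glo, 30 min RT; luminescence. qHTS conc-response, Hill fit -> AC50. Pos ctrl tetraoctylammonium bromide.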
A short description of experiment [14]: Cell Viability - LYMP2-016 (AID 984). Particulars: LYMP2-016 lymphoblastoid cell viability, qHTS; series mostly up to 92.2 µM. In short, it runs like this: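 Human lymphoblastoid LYMP2-016 cells, 2500 per well, treated with compounds for 24 h at 37 C. Viability read as intracellular ATP by CellTiter-Glo luminescence after 30 min at room temperature; AC50 from Hill fits of concentration-response.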

Experiment [15] concerns the target Vitamin D3 receptor (Homo sapiens) (UniProt P11473). The experiment in a line: qHTS assay for small molecule antagonists of vitamin D receptor signaling (AID 588541; calls by dose curve;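 note: receptor activated by calcitriol during compound treatment; % is set by controls: 0 for no effect and ±100 for the full control effect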). The settings on record: HEK293T VDR-UAS-bla, beta-lactamase ratio, antagonist mode; series mostly up to 76.7 µM. The gist of the method:
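Antagonist-mode beta-lactamase reporter assay: HEK293T VDR-UAS-bla cells were exposed to titrated compound alongside 1-alpha,25-dihydroxyvitamin D3 at 3 nM final for 16 h. Values were normalized to the 50 nM agonist control and DMSO basal, with IC50 and efficacy from Hill equation fits.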

A short description of experiment [16]: qHTS assay for small molecule agonists of retinoid X receptor alpha signaling (AID 588544). Particulars: HEK293T RXRa-UAS-bla, beta-lactamase reporter, 18 h; 530 nm emission.
Experiment [17] can be described thus: qHTS assay for small molecule activators of the p53 signaling pathway (AID 651743; active = well fitted activation curve with a large enough effect in the signal ratio, not every such curve was filed as active; the % refers to the signal ratio; note: % of control where 0% means no effect). The settings on record: HCT-116 p53RE-bla, beta-lactamase FRET ratio, 16 h; activation: stronger effect = higher value. In short, it runs like this:
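Read-out is fluorescence intensity from the LiveBLAzer B/G FRET substrate, added for 2 hours at room temperature after HCT-116 p53RE-bla cells had been incubated with compounds for 16 hours at 37 C.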

Experiment [18] is described as follows: qHTS assay for small molecule agonists of the antioxidant response element (ARE) signaling pathway measured by Nrf2-dependant transcriptional activity - cell viability counter screen (AID 720653; active = well fitted curve in the direction sought with a large enough effect in the repeat runs; an effect the other way counts as inactive or inconclusive; note: % is set by controls: 0 for no effect and ±100 for the full control effect). The settings on record: ARE-bla HepG2 viability, CellTiter-Glo ATP luminescence, 16 h; stronger effect = lower value. The gist of the method: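 Cytotoxicity counter screen: intracellular ATP quantified by CellTiter-Glo luminescence in the same ARE-bla HepG2 plates, after 16 h compound exposure and a 2 h beta-lactamase substrate step.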

A short description of experiment [19]: qHTS assay for cell viability of HEK293 cells (AID 743288). Note: % is set by controls: 0 for no effect and ±100 for the full control effect; nearly all actives have a fitted effect of over 50% in size. Particulars: ATP luminescence (CellTiter-Glo), 18 h, stronger effect = lower value. The gist of the method: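 Parental HEK293 cells, 2,000 per well, preincubated at least 5 h at 37 C, then exposed to compounds in DMSO for 18 h at 37 C. Viability by CellTiter-Glo ATP luminescence after 30 min at room temperature.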

The nature of experiment [20]: Cellular Toxicity (caspase-3) Renal Proximal Tubule (AID 667).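 Note: cells exposed to compound for 16 hours at 37 °C before detection; 0% = DMSO basal and 100% = 10 µM staurosporine.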 Particulars: renal proximal tubule cells; series mostly up to 91.7 µM. In short, it runs like this:
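Freshly isolated primary rat kidney proximal tubule cells, 1000/well, treated 16 hr at 37 °C, then Caspase-Glo 3/7 luminescence after 1 hr. Normalized to DMSO and 10 uM staurosporine; AC50 from Hill fit.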

Sequence of Vitamin D3 receptor (Homo sapiens) (P11473 whole entry, looked up): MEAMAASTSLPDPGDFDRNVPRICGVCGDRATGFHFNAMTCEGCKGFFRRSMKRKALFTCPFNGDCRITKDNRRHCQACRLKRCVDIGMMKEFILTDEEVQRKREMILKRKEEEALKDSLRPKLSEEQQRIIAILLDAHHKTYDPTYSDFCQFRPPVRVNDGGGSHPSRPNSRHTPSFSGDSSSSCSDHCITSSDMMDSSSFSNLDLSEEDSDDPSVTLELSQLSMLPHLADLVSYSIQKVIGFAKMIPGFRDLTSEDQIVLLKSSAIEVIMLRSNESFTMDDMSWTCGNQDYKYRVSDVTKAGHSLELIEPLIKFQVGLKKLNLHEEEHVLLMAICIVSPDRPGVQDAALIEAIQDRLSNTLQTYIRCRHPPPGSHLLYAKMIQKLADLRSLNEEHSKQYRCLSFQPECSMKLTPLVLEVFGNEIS

Take `ClCc1ccccn1`: in experiment [1], the Potency was > 92 µM (inactive). The Potency entry in experiment [2], in experiment [3], in [6], in experiment [8], in [9] and in [10] was “inactive” in each case. The Potency entry in experiment [11], in [12], in experiment [13] and in [14] was “inactive” each time. For the same compound, the call in experiment [4], in [5], in experiment [7] and in experiment [15] was inactive. In addition, the max response was -5.13% and -0.246% in experiment [16]; -0.496% (inactive) and -9.53% (inactive) in [18]; 1.66% (inactive) and -12.2% (inactive) in experiment [19]. Further, the activation in experiment [17] is -0.689% (inactive) and -0.994% (inactive).
With `Cl/C=C/Cl`, the Potency in experiment [1] is > 92 µM (inactive). In addition, the Potency result in experiment [2], in experiment [3], in experiment [8], in experiment [9], in experiment [10] and in experiment [11] was “inactive” throughout. Also, the Potency result in [12], in experiment [13] and in experiment [14] was “inactive” throughout. The outcome in [5], in experiment [7] and in [15] was inactive. Further, the max response in [16] was 1.12%; in [18], 1.77% (inactive); in [19], -15.8% (inactive). Also, the activation in experiment [17] was -3.7% (inactive).
For `c1ccc(P(c2ccccc2)c2ccccc2)cc1`, the Potency in experiment [1] was > 92 µM (inactive). The Potency entry in experiment [2], in [3], in [6], in experiment [8], in experiment [10] and in experiment [12] was “inactive” each time. Further, the Potency result in experiment [13] and in experiment [14] was “inactive” each time. In addition, the outcome in [4], in experiment [5], in experiment [20], in [7] and in experiment [15] was inactive. The max response in experiment [16] is 22.6%; in experiment [18] it was -10.4% (inactive); in experiment [19], -11.3% (inactive). In addition, in experiment [17], the activation was -3.71% (inactive).
In the case of `CCCCCc1cc(O)cc(O)c1`, in experiment [1], the Potency is > 92 µM (inactive). Also, the Potency result in experiment [2], in experiment [3], in experiment [6], in experiment [8], in [10] and in experiment [11] was “inactive” in each case. The Potency entry in experiment [12], in experiment [13] and in [14] was “inactive” throughout. Also, the compound was called inactive in experiment [4], in experiment [5], in experiment [20], in experiment [7] and in experiment [15]. Also, the max response in [16] is 0.917%; in experiment [18], 8.35% (inactive); in experiment [19], -5.2% (inactive). Moreover, the activation in [17] is -2.37% (inactive).
As for `c1ccc2c(c1)CCNC2`, the Potency in experiment [1] is > 92 µM (inactive). Also, the Potency result in experiment [2], in experiment [3], in [6], in experiment [8], in experiment [9] and in experiment [11] was “inactive” each time. Also, the Potency result in experiment [12], in experiment [13] and in [14] was “inactive” throughout. Also, the outcome in experiment [4], in experiment [5], in experiment [20], in experiment [7] and in experiment [15] was inactive. The figures for the max response in [16], in experiment [18] and in [19] were -9.85%, 5.02% (inactive) and 1.81% (inactive), respectively. The activation in experiment [17] was -2.09% (inactive).
On to `C/C=C/CC#N`, for which the Potency in experiment [1] was > 92 µM (inactive). Besides, the Potency result in [2], in experiment [3], in [8], in [9], in [10] and in experiment [11] was “inactive” throughout. Also, the Potency result in experiment [12], in experiment [13] and in experiment [14] was “inactive” in each case. Besides, the result in [4], in experiment [5], in experiment [20] and in experiment [7] was inactive. The max response is -10.7% in experiment [16], -11.2% (inactive) in experiment [18] and -10.8% (inactive) in experiment [19]. Also, the activation in experiment [17] was -0.715% (inactive).
Regarding `C=CC#N`, in experiment [1], the Potency is > 92 µM (inactive). Further, the Potency entry in experiment [2], in [3], in experiment [8], in experiment [9], in experiment [10] and in [11] was “inactive” in each case. Also, the Potency entry in experiment [13] and in experiment [14] was “inactive” each time. Further, the call in experiment [4], in experiment [5] and in experiment [15] was inactive. For the same compound, the max response in [16] is 6.79%; in [18], 7.55% (inactive). Moreover, the activation in experiment [17] is -2.66% (inactive).
